# Data published in PubChem BioAssay (NCI).
# Where “and” joins values, the source holds several entries; their conditions need not be identical. Identical values can stand only once. Compounds without any hit were thinned out: in the full panel of roughly 83,000, 20% have a hit.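 Single-dose data. Exposure time 48 hours. Values below 10 considered active.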 Calls of active or inactive are those of the source.
# Experiments:
# Assay in all cases: NCI-60 one-dose screen, 48 h (100 = growth as untreated, 0 = no growth, -100 = all killed)
# Conditions in all cases: 10 µM unless noted
# HCT-15 colon = tested on: HCT-15 colon
# HT29 colon = tested on: HT29 colon
# SNB-75 CNS = tested on: SNB-75 CNS
# SNB-19 CNS = tested on: SNB-19 CNS
# U251 CNS = tested on: U251 CNS
# PC-3 prostate = tested on: PC-3 prostate
# UACC-62 melanoma = tested on: UACC-62 melanoma
# LOX IMVI melanoma = tested on: LOX IMVI melanoma
# SK-MEL-28 melanoma = tested on: SK-MEL-28 melanoma
# SK-MEL-5 melanoma = tested on: SK-MEL-5 melanoma
Structure (SMILES),growth (HCT-15 colon),growth (HT29 colon),growth (SNB-75 CNS),growth (SNB-19 CNS),growth (U251 CNS),growth (PC-3 prostate),growth (UACC-62 melanoma),growth (LOX IMVI melanoma),growth (SK-MEL-28 melanoma),growth (SK-MEL-5 melanoma)
O=[N+]([O-])c1cccc(N=Cc2ccccc2)c1,105% (inactive),101% (inactive),96.7% (inactive),118% (inactive),103% (inactive),90.6% (inactive),103% (inactive),102% (inactive),122% (inactive),–
CCC/C(=N/NC(N)=O)c1ccco1,103% (inactive),93.7% (inactive),75.2% (inactive),90.1% (inactive),91.8% (inactive),86.8% (inactive),92.7% (inactive),98.1% (inactive),97.7% (inactive),–
CC(NC(=O)CCl)c1ccccc1 (stereo unspecified),94.9% (inactive),104% (inactive),85.6% (inactive),–,103% (inactive),95.2% (inactive),102% (inactive),98.2% (inactive),111% (inactive),93.7% (inactive)
COc1cc(NCCCCCCCNC(C)C)c2nccc(C)c2c1,89.2% (inactive) and 58.5% (inactive),53.7% (inactive) and 14.2% (inactive),74.4% (inactive) and 61.1% (inactive),90.9% (inactive) and 74.2% (inactive),80.8% (inactive) and 61.3% (inactive),58.1% (inactive) and 75.9% (inactive),88.2% (inactive) and 3.49% (active),92.5% (inactive) and 54.7% (inactive),105% (inactive) and 91.4% (inactive),–
COC(=O)CCOc1ccccc1,101% (inactive),97.9% (inactive),61.1% (inactive),99.5% (inactive),96% (inactive),85.3% (inactive),99% (inactive),91.3% (inactive),123% (inactive),–
Cc1ccc(S(=O)(=O)n2ccnc2)cc1,105% (inactive),106% (inactive),87.6% (inactive),117% (inactive),101% (inactive),103% (inactive),92.7% (inactive),95.5% (inactive),111% (inactive),–
CC(CN(C)C)CN1c2ccccc2Sc2ccccc21 (stereo unspecified),84.8% (inactive) and 89.2% (inactive) and 84.7% (inactive),56.1% (inactive) and 71.1% (inactive) and 67.4% (inactive),64.2% (inactive) and 60.6% (inactive) and 43.4% (inactive),94.6% (inactive) and 80.4% (inactive) and 91.2% (inactive),73.4% (inactive) and 87.5% (inactive) and 76.9% (inactive),63.7% (inactive) and -49.1% (active) and 52.7% (inactive),92.8% (inactive) and 65.9% (inactive),80.6% (inactive) and 83.5% (inactive) and 73.2% (inactive),87.6% (inactive) and 113% (inactive) and 68.2% (inactive),–
CC1CCC(=O)N1c1ccc(N)cc1 (stereo unspecified),108% (inactive),96.6% (inactive),97.4% (inactive),97.8% (inactive),97.3% (inactive),94.4% (inactive),100% (inactive),95.1% (inactive),107% (inactive),–
O=C(NC(CSSCC(NC(=O)OCc1ccccc1)C(=O)O)C(=O)O)OCc1ccccc1 (stereo unspecified),90.9% (inactive) and 98.4% (inactive),92.7% (inactive) and 96% (inactive),78.4% (inactive) and 90.8% (inactive),–,84.2% (inactive) and 97.5% (inactive),90.5% (inactive) and 73.1% (inactive),91.5% (inactive) and 102% (inactive),103% (inactive) and 95% (inactive),96.6% (inactive) and 104% (inactive),90% (inactive) and 102% (inactive)
C/C=C/C(=O)OCCCCCCCCCCCC,123% (inactive),92.6% (inactive),101% (inactive),–,98.6% (inactive),101% (inactive),91.6% (inactive),106% (inactive),114% (inactive),97.7% (inactive)
CC(C)(C)OC(=O)NCCc1ccc(N)cc1,111% (inactive),95.6% (inactive),87.6% (inactive),–,103% (inactive),89.5% (inactive),100% (inactive),106% (inactive),112% (inactive),99.2% (inactive)
O=COCCCc1ccccc1,107% (inactive),95.9% (inactive),109% (inactive),–,94.5% (inactive),94.4% (inactive),88.7% (inactive),99% (inactive),108% (inactive),98.2% (inactive)
O=[N+]([O-])c1ccc(NC2CCCCC2)nc1,106% (inactive) and 102% (inactive),106% (inactive) and 104% (inactive),102% (inactive) and 96.9% (inactive),103% (inactive) and 108% (inactive),107% (inactive) and 101% (inactive),105% (inactive) and 98% (inactive),104% (inactive) and 92.2% (inactive),94% (inactive),128% (inactive) and 111% (inactive),–
O=[N+]([O-])c1ccc(N2CCN=N2)cc1,80% (inactive),88.4% (inactive),89.2% (inactive),94.7% (inactive),88.1% (inactive),73.8% (inactive),68.7% (inactive),73.3% (inactive),93.7% (inactive),–
CCOC(C)=N,105% (inactive),102% (inactive),93.2% (inactive),104% (inactive),104% (inactive),99.3% (inactive),102% (inactive),100% (inactive),112% (inactive),–
O=C(OCc1ccccc1)c1ccccc1,114% (inactive) and 103% (inactive),114% (inactive) and 87.8% (inactive),98.7% (inactive),101% (inactive) and 92.1% (inactive),99.8% (inactive) and 105% (inactive),107% (inactive) and 85.4% (inactive),92.6% (inactive) and 102% (inactive),96.2% (inactive),106% (inactive) and 120% (inactive),–
CCOP(=O)(OCC)/C(C#N)=C/c1c(C)[nH]c2ccccc12,108% (inactive),106% (inactive),49.8% (inactive),94.6% (inactive),88.9% (inactive),83.3% (inactive),82.3% (inactive),89.7% (inactive),113% (inactive),–
COc1ccc(/C=N/Nc2nc3ccccc3s2)cc1,90.4% (inactive),92.3% (inactive),80.5% (inactive),–,85.9% (inactive),81.2% (inactive),83% (inactive),95.4% (inactive),99.2% (inactive),91.6% (inactive)
CCCCCCC(C)CC1=C(O)c2ccccc2C(=O)C1=O (stereo unspecified),28.4% (inactive),66.6% (inactive),61.6% (inactive),46% (inactive),46.3% (inactive),33.9% (inactive),29.9% (inactive),10.2% (inactive),64.4% (inactive),–
CCOC(=N)c1ccc(C(=N)OCC)cc1,96.4% (inactive),101% (inactive),103% (inactive),–,102% (inactive),103% (inactive),96.8% (inactive),98.1% (inactive),101% (inactive),95.7% (inactive)
O=C(O)c1cccc(Br)c1,108% (inactive) and 102% (inactive),101% (inactive) and 94.4% (inactive),91.5% (inactive) and 99.7% (inactive),–,103% (inactive) and 90.7% (inactive),95% (inactive) and 97.6% (inactive),103% (inactive) and 102% (inactive),95.8% (inactive) and 99.3% (inactive),112% (inactive) and 115% (inactive),104% (inactive) and 109% (inactive)
CCC(C)NC(=O)c1ccccc1C (stereo unspecified),96.3% (inactive),97.4% (inactive),76.8% (inactive),97.9% (inactive),102% (inactive),101% (inactive),100% (inactive),95.7% (inactive),94.3% (inactive),–
COCCNC(C)=O,100% (inactive),108% (inactive),99.2% (inactive),–,98.1% (inactive),101% (inactive),99.9% (inactive),105% (inactive),112% (inactive),96.7% (inactive)
COc1ccc(COC=O)cc1,107% (inactive),104% (inactive),102% (inactive),114% (inactive),100% (inactive),99.9% (inactive),104% (inactive),100% (inactive),111% (inactive),–
